Source: publication PMC7862700, “An all-to-all approach to the identification of sequence-specific readers for epigenetic DNA modifications on cytosine”

Tests used:
Assay in all cases: DAPPL (digital affinity profiling via proximity ligation, sequencing); 10 mM Tris-HCl pH 7.5, 50 mM NaCl, 1 mM DTT, 4% glycerol, room temperature, 30 min; GST-TFs on glutathione beads, 16-mer random dsDNA library, 0.1% formaldehyde crosslink after washing; high values mean tight binding
FLI1 = target: T1, FLI1 (Homo sapiens, UniProt Q01543 1-452); settings: protein: recombinant; tags: N-terminal GST; dsDNA, one strand shown
T1 sequence: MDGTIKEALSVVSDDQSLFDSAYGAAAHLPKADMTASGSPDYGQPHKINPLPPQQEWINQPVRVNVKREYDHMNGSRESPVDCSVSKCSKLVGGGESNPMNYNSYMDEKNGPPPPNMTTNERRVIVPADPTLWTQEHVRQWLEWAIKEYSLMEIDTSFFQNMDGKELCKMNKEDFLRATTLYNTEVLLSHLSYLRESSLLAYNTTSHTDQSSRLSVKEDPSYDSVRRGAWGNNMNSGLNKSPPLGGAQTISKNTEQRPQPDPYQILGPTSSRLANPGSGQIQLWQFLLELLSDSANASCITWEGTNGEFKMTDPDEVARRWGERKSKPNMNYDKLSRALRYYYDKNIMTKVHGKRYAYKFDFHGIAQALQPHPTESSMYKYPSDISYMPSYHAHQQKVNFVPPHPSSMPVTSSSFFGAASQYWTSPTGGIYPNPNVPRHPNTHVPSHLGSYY
In short: (§1)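 Binding signal is defined as a hexamer's read frequency for one factor over its frequency for the tag-only sample. To obtain reads, GST-fused human transcription factors were expressed in yeast, captured on glutathione beads, barcoded with DNA and pooled with that sample. Pools met 200 nmole of a 16-mer random double-stranded DNA library in Tris/NaCl/DTT/glycerol buffer for 30 min at room temperature before washing, 0.1% formaldehyde crosslinking, proximity ligation (BsaI/T4 ligase, 1 h, 37 °C), PCR and Illumina NextSeq500 sequencing.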

ELK1 = target: T2, ELK1 (Homo sapiens, UniProt P19419 1-428); settings: protein: recombinant; tags: N-terminal GST; dsDNA, one strand shown
T2 sequence: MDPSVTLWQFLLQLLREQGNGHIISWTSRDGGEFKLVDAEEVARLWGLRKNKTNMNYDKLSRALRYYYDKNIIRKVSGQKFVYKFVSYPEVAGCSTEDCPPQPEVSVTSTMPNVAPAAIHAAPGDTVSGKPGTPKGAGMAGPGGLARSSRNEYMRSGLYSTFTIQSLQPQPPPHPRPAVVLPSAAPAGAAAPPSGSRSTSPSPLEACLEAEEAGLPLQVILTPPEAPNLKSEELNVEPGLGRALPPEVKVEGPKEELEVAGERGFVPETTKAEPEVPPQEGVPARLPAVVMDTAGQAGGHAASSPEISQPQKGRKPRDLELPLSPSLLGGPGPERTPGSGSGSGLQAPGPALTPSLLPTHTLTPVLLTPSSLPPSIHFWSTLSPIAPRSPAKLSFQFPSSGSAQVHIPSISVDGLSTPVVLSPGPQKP
In short: as §1

GABPA = target: T3, GABPA (Homo sapiens, UniProt Q06546 1-454); settings: protein: recombinant; tags: N-terminal GST; dsDNA, one strand shown
T3 sequence: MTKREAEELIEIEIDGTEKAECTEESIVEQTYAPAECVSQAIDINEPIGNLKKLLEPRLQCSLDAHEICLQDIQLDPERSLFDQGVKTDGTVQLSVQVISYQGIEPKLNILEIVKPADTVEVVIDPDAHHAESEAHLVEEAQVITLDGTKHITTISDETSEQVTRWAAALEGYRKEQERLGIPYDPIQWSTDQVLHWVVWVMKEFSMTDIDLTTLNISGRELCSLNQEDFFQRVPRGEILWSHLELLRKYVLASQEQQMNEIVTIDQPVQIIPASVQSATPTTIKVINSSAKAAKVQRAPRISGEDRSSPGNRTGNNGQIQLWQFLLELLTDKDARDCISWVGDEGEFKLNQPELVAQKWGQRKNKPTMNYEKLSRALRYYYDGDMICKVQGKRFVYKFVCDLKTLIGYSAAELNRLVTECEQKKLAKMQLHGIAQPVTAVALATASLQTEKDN
In short: as §1

ERG = target: T4, ERG (Homo sapiens, UniProt P11308 1-479); settings: protein: recombinant; tags: N-terminal GST; dsDNA, one strand shown
T4 sequence: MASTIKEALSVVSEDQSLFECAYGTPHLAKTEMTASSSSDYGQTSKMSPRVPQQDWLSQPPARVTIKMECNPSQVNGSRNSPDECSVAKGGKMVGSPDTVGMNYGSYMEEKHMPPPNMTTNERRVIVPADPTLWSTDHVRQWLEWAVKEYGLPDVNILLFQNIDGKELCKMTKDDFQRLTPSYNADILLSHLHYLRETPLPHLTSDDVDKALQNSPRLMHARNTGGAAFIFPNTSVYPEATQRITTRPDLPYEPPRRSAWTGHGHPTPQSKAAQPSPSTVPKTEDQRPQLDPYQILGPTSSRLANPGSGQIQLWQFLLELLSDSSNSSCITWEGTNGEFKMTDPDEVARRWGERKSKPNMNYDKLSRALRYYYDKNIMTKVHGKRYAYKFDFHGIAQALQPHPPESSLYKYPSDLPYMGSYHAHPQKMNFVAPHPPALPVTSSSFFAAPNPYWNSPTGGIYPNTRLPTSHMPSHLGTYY
In short: as §1

ELF1 = ELF1 (Homo sapiens, UniProt P32519 1-619); settings: protein: recombinant; tags: N-terminal GST; dsDNA, one strand shown
Chain of ELF1 (P32519 whole entry): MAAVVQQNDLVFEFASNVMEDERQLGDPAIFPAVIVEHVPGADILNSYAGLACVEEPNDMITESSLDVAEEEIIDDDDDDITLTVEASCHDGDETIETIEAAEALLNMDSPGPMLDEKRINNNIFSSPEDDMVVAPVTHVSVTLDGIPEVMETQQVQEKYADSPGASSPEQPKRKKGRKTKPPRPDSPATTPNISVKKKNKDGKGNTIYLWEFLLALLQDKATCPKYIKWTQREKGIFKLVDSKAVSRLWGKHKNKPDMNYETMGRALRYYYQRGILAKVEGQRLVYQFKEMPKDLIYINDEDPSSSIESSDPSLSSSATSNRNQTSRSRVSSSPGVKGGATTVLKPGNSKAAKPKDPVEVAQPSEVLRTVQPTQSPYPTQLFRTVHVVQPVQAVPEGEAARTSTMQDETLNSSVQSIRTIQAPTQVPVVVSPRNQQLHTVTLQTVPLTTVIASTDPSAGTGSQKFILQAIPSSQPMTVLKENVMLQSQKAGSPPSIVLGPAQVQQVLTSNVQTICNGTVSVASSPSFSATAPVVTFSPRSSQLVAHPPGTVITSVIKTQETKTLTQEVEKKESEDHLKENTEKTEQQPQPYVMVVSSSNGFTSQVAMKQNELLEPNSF
In short: as §1

EHF = target: T5, EHF (Homo sapiens, UniProt Q9NZC4 1-300); settings: protein: recombinant; tags: N-terminal GST; dsDNA, one strand shown
T5 sequence: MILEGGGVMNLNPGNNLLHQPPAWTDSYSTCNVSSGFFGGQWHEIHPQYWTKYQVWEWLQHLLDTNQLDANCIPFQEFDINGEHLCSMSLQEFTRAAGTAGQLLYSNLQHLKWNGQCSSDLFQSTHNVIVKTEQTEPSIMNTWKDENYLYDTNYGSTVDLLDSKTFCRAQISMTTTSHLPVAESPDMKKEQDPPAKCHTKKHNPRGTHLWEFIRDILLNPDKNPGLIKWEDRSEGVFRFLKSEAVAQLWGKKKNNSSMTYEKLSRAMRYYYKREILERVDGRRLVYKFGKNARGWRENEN
In short: as §1

SPI1 = SPI1 (Homo sapiens, UniProt P17947 1-270); settings: protein: recombinant; tags: N-terminal GST; dsDNA, one strand shown
In short: as §1

SPIB = SPIB (Homo sapiens, UniProt Q01892 1-262); settings: protein: recombinant; tags: N-terminal GST; dsDNA, one strand shown
Chain of SPIB (Q01892 whole entry): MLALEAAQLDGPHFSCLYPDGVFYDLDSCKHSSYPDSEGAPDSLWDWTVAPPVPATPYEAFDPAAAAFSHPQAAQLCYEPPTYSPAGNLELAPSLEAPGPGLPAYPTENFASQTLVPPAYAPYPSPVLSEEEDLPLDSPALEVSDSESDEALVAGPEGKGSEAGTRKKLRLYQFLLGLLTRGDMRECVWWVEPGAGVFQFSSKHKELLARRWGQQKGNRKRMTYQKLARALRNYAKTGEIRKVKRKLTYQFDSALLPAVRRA
In short: as §1

ELK3 = target: T6, ELK3 (Homo sapiens, UniProt P41970 1-407); settings: protein: recombinant; tags: N-terminal GST; dsDNA, one strand shown
T6 sequence: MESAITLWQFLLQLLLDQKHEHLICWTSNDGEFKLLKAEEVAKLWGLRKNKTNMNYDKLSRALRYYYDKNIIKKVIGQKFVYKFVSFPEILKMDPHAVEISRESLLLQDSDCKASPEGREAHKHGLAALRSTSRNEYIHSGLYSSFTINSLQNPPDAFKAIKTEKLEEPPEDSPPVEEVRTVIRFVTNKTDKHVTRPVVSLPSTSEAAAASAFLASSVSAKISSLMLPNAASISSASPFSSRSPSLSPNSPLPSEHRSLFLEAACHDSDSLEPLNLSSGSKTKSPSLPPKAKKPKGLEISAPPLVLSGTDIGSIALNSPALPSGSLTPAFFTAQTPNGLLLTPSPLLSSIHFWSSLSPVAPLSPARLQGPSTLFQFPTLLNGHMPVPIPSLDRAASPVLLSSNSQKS
In short: as §1

FEV = target: T7, FEV (Homo sapiens, UniProt Q99581 1-238); settings: protein: recombinant; tags: N-terminal GST; dsDNA, one strand shown
T7 sequence: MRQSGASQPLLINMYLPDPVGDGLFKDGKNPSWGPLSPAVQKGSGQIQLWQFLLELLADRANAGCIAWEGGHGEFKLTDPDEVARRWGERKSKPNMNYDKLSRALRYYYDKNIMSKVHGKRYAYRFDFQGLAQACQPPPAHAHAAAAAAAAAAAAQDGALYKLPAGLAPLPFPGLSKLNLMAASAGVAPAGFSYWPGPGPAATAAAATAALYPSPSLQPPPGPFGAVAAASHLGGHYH
In short: as §1

ETV5 = ETV5 (Homo sapiens, UniProt P41161 1-510); settings: protein: recombinant; tags: N-terminal GST; dsDNA, one strand shown
Chain of ETV5 (P41161 whole entry): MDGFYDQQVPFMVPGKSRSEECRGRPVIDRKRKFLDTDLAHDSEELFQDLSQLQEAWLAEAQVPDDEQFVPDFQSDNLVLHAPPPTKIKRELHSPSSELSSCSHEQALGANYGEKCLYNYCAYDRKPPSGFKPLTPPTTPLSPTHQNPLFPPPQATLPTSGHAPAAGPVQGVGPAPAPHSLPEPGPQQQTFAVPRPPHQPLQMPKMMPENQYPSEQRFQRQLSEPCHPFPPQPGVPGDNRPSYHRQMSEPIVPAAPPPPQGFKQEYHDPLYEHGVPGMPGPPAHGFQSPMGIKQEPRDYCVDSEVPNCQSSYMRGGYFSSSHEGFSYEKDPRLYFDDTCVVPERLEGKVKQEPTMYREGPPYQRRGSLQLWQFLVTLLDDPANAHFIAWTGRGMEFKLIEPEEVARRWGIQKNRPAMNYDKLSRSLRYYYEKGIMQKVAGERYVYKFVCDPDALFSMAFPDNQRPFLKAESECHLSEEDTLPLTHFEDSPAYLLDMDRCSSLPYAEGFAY
In short: as §1

HSF1 = HSF1 (Homo sapiens, UniProt Q00613 1-529); settings: protein: recombinant; tags: N-terminal GST; chain copies: 3; dsDNA, one strand shown
Chain of HSF1 (Q00613 whole entry): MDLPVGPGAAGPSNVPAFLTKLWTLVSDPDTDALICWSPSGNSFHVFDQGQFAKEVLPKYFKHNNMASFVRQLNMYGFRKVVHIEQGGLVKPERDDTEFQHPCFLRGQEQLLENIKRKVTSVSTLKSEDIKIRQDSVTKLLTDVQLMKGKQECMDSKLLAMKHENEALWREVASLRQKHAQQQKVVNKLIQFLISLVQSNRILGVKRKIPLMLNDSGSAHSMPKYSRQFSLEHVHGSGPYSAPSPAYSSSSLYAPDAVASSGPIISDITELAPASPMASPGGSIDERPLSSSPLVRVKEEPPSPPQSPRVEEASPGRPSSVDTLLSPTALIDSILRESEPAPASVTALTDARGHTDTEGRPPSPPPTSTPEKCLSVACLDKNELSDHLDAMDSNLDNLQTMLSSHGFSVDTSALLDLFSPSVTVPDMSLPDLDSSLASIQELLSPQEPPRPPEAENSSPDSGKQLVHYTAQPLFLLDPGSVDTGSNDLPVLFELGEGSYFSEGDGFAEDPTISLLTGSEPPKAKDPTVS
In short: as §1

SPIC = target: T8, SPIC (Homo sapiens, UniProt Q8N5J4 1-248); settings: protein: recombinant; tags: N-terminal GST; dsDNA, one strand shown
T8 sequence: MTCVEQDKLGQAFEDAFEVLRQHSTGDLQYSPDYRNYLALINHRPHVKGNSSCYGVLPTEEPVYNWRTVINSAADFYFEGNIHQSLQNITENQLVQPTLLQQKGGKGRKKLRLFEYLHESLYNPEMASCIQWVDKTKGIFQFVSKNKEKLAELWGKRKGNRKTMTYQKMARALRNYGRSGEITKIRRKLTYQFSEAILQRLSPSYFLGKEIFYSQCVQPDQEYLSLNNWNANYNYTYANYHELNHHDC
In short: as §1

ELF4 = ELF4 (Homo sapiens, UniProt Q99607 1-663); settings: protein: recombinant; tags: N-terminal GST; dsDNA, one strand shown
Chain of ELF4 (Q99607 whole entry): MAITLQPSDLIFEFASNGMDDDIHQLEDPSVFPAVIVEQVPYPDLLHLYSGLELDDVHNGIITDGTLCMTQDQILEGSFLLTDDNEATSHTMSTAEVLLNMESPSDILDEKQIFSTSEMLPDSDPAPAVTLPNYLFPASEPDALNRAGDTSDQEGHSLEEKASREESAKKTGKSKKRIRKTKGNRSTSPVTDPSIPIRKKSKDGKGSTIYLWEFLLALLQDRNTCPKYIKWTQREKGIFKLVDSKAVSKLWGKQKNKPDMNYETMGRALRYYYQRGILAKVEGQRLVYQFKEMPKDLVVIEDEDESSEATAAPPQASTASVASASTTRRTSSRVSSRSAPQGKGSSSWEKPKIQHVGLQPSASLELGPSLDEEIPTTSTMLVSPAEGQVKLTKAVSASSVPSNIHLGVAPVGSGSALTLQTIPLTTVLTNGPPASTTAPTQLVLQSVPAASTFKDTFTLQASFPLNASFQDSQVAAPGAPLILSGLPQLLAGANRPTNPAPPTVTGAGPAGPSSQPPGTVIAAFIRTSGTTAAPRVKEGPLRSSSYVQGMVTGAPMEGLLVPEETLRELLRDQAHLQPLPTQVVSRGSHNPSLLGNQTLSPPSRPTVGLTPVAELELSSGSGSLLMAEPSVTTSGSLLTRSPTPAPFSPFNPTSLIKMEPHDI
In short: as §1

ELK4 = target: T9, ELK4 (Homo sapiens, UniProt P28324-2 1-405); settings: protein: recombinant; tags: N-terminal GST; dsDNA, one strand shown
T9 sequence: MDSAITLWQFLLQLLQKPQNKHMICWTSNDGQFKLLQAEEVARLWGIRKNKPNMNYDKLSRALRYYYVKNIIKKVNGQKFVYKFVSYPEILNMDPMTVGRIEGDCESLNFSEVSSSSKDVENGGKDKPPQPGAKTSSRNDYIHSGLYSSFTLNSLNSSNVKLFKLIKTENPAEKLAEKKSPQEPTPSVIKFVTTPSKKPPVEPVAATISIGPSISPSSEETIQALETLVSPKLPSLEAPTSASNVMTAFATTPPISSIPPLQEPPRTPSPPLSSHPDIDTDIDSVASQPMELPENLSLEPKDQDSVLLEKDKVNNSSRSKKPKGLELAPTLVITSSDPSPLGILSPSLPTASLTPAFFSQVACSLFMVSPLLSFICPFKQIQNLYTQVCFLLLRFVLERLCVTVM
In short: as §1

ETV2 = target: T10, ETV2 (Homo sapiens, UniProt O00321 1-342); settings: protein: recombinant; tags: N-terminal GST; dsDNA, one strand shown
T10 sequence: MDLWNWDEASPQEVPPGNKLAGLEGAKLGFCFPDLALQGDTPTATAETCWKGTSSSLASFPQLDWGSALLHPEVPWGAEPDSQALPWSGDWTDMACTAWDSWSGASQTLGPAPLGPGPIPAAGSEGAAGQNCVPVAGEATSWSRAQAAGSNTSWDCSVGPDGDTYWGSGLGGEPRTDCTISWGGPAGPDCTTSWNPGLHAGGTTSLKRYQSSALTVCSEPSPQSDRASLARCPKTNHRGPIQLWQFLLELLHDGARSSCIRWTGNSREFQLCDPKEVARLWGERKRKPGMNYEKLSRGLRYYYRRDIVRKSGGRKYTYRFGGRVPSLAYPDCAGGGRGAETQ
In short: as §1

ELF3 = target: T11, ELF3 (Homo sapiens, UniProt P78545 1-371); settings: protein: recombinant; tags: N-terminal GST; dsDNA, one strand shown
T11 sequence: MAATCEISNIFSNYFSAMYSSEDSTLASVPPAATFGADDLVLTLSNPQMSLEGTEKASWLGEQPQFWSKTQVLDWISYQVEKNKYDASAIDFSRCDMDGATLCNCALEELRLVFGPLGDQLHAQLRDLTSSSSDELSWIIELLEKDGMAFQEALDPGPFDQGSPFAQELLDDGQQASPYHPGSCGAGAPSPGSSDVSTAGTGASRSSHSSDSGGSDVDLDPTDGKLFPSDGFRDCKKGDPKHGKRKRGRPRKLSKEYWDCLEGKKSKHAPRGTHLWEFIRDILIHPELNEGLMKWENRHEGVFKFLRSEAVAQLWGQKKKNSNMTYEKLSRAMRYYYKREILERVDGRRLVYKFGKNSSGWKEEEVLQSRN
In short: as §1

CRX = CRX (Homo sapiens, UniProt O43186 1-299); settings: protein: recombinant; tags: N-terminal GST; dsDNA, one strand shown
Chain of CRX (O43186 whole entry): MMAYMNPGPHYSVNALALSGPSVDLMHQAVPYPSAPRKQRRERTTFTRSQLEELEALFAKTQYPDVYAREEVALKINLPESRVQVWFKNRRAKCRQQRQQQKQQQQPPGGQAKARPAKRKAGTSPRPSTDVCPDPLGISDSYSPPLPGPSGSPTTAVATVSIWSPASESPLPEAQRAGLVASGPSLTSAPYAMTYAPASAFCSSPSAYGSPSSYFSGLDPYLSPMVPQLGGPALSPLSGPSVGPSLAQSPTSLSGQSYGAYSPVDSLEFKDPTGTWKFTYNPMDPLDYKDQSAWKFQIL
In short: as §1

ETV1 = ETV1 (Homo sapiens, UniProt P50549 1-477); settings: protein: recombinant; tags: N-terminal GST; dsDNA, one strand shown
Chain of ETV1 (P50549 whole entry): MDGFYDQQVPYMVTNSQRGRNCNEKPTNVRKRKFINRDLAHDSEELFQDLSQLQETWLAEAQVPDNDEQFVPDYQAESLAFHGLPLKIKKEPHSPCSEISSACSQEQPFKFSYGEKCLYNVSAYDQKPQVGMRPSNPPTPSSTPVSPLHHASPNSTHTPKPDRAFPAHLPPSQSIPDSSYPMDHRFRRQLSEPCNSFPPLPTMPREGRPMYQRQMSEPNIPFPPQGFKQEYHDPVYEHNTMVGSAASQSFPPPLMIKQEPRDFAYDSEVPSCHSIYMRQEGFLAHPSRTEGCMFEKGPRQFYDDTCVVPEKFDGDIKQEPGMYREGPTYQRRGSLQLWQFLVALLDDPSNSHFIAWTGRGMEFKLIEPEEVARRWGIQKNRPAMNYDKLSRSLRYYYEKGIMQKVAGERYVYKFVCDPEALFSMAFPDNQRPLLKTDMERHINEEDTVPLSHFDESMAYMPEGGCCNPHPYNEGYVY
In short: as §1

In the case of TAATTA, the binding signal (FLI1) is reported as 1.24 fold enrichment (6-mer frequency, TF over GST control), the binding signal (ELK1) is reported as 1.2 fold enrichment (6-mer frequency, TF over GST control) and the binding signal (GABPA) is reported as 1.23 fold enrichment (6-mer frequency, TF over GST control). The binding signal (ERG) was 1.3 fold enrichment (6-mer frequency, TF over GST control), the binding signal (ELF1) was 1.3 fold enrichment (6-mer frequency, TF over GST control) and the binding signal (EHF) was 1.22 fold enrichment (6-mer frequency, TF over GST control). The binding signal (SPI1) was 1.25 fold enrichment (6-mer frequency, TF over GST control), the binding signal (SPIB) was 1.27 fold enrichment (6-mer frequency, TF over GST control) and the binding signal (ELK3) was 1.24 fold enrichment (6-mer frequency, TF over GST control). For the same sequence, the binding signal (FEV) was 1.22 fold enrichment (6-mer frequency, TF over GST control), the binding signal (ETV5) was 1.31 fold enrichment (6-mer frequency, TF over GST control) and the binding signal (HSF1) was 1.81 fold enrichment (6-mer frequency, TF over GST control). For the same sequence, the binding signal (SPIC) was 1.4 fold enrichment (6-mer frequency, TF over GST control), the binding signal (ELF4) was 1.23 fold enrichment (6-mer frequency, TF over GST control) and the binding signal (ELK4) was 1.17 fold enrichment (6-mer frequency, TF over GST control). The binding signal (ETV2) was 1.35 fold enrichment (6-mer frequency, TF over GST control), the binding signal (ELF3) was 1.3 fold enrichment (6-mer frequency, TF over GST control) and the binding signal (CRX) was 2.74 fold enrichment (6-mer frequency, TF over GST control). For the same sequence, the binding signal (ETV1) was 1.33 fold enrichment (6-mer frequency, TF over GST control).
